Common to all, as to conditions: mRNA level, 48 h; actives raise or lower the signal
Read-out in assay [1]: Bcl-2 (BAX) gene, BAX (gene 581)
Nature of the assay: LTEA_HepaRG_BAX: Life Technologies and Expression Analysis (LTEA) Assay for Bcl-2 (BAX) gene using HepaRG (AID 2283470). Summed up: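 Gene expression measured by Fluidigm qRT-PCR with three housekeeping genes for normalisation. HepaRG cells, plated 48 h beforehand, treated 48 h at up to 100 uM (8-point, half-log) in 0.5% DMSO. Bidirectional fitting versus DMSO.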

Read-out in assay [2]: adenosine kinase (ADK) gene, ADK (gene 132)
The assay is described as follows: LTEA_HepaRG_ADK: Life Technologies and Expression Analysis (LTEA) Assay for adenosine kinase (ADK) gene using HepaRG (AID 2283471). In short, it runs like this: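 Read-out is ADK transcript level measured by qRT-PCR and normalised to three housekeeping genes. Cells are human HepaRG, dosed for 48 h at up to 100 uM in 0.5% DMSO. Gain or loss of signal is fitted against DMSO controls.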

Read-out in assay [3]: Alpha-fetoprotein (AFP) gene, AFP (gene 174)
Nature of the assay: LTEA_HepaRG_AFP: Life Technologies and Expression Analysis (LTEA) Assay for Alpha-fetoprotein (AFP) gene using HepaRG (AID 2283472). In short, it runs like this: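 AFP transcript measured by TaqMan qRT-PCR with three housekeeping genes for normalization, after 48 h chemical treatment of HepaRG cells (top 100 uM, half-log steps, 0.5% DMSO). Gain or loss fitted against vehicle.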

Read-out in assay [4]: BCL2L11 (gene 10018)
Nature of the assay: LTEA_HepaRG_BCL2L11: Life Technologies and Expression Analysis (LTEA) Assay for Bcl-2 (BCL2L11) gene using HepaRG (AID 2283473). Summed up:
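Human hepatic HepaRG cultures are treated 48 h with test chemicals (maximum 100 uM, 0.5% DMSO vehicle). Expression of BCL2L11 is measured by qRT-PCR against ACTB, GAPDH and POLR2A, with activity in either direction scored relative to vehicle.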

Read-out in assay [5]: Apolipoprotein A-V (APOA5) gene, APOA5 (gene 116519)
Nature of the assay: LTEA_HepaRG_APOA5: Life Technologies and Expression Analysis (LTEA) Assay for Apolipoprotein A-V (APOA5) gene using HepaRG (AID 2283474). Summed up: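 Concentration-response of APOA5 expression in HepaRG: eight half-log doses to 100 uM, 48 h, qRT-PCR normalized to ACTB/GAPDH/POLR2A, bidirectional fitting with 0.5% DMSO as baseline.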

Read-out in assay [6]: Apoptosis regulator Bcl-2 (Homo sapiens) (UniProt P10415)
The assay is described as follows: LTEA_HepaRG_BCL2: Life Technologies and Expression Analysis (LTEA) Assay for Bcl-2 gene using HepaRG (AID 2283475). Summed up: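 qRT-PCR of BCL2 transcript, normalized to three housekeeping genes (ACTB, GAPDH, POLR2A), after 48 h chemical exposure of HepaRG cells; concentrations top 100 uM with half-log dilutions, 0.5% DMSO vehicle, duplicates; changes up or down fitted relative to vehicle.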

Read-out in assay [7]: Bcl-2 (BID) gene, BID (gene 637)
The assay is described as follows: LTEA_HepaRG_BID: Life Technologies and Expression Analysis (LTEA) Assay for Bcl-2 (BID) gene using HepaRG (AID 2283476). In short, it runs like this: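 Duplicate 48 h treatments of HepaRG cells in serum-free induction medium spanned 100 uM downward in half-log steps, 0.5% DMSO. Transcript change quantified by qRT-PCR against three housekeeping genes, fitted up or down versus DMSO.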

Read-out in assay [8]: Caspase-3 (Homo sapiens) (UniProt P42574)
Nature of the assay: LTEA_HepaRG_CASP3: Life Technologies and Expression Analysis (LTEA) Assay for cysteine-aspartic acid protease (CASP3) using HepaRG (AID 2283477). Summed up:
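Transcript-level assay: CASP3 mRNA in human HepaRG after 48 h treatment, eight half-log concentrations from 100 uM in 0.5% DMSO, quantified by qRT-PCR.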

Read-out in assay [9]: Cytochrome P450 (CYP24A1), CYP24A1 (gene 1591)
The assay is described as follows: LTEA_HepaRG_CYP24A1: Life Technologies and Expression Analysis (LTEA) Assay for Cytochrome P450 (CYP24A1) using HepaRG (AID 2283478). In short, it runs like this: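 Gene expression of CYP24A1 by TaqMan qRT-PCR in HepaRG after 48 h treatment, highest concentration 100 uM; activity fitted in both directions relative to DMSO vehicle.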

Read-out in assay [10]: Cytochrome P450 (CYP1A2), CYP1A2 (gene 1544)
The assay is described as follows: LTEA_HepaRG_CYP1A2: Life Technologies and Expression Analysis (LTEA) Assay for Cytochrome P450 (CYP1A2) using HepaRG (AID 2283479). In short, it runs like this:
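In duplicate wells, HepaRG cultures maintained in 0.5% DMSO were treated 48 h across an 8-point, half-log series topping at 100 uM; phenobarbital (1 mM) served as induction control. Expression was read by qRT-PCR.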

Read-out in assay [11]: cysteine-aspartic acid protease (CASP8), CASP8 (gene 841)
The assay is described as follows: LTEA_HepaRG_CASP8: Life Technologies and Expression Analysis (LTEA) Assay for cysteine-aspartic acid protease (CASP8) using HepaRG (AID 2283480). Summed up: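 Concentration-response in duplicate up to 100 uM (half-log steps, 0.5% DMSO) on differentiated HepaRG cultures for 48 h. Expression change of CASP8 mRNA is determined by TaqMan qRT-PCR with housekeeping-gene normalization.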

Read-out in assay [12]: Cytochrome P450 (CYP2B6), CYP2B6 (gene 1555)
The assay is described as follows: LTEA_HepaRG_CYP2B6: Life Technologies and Expression Analysis (LTEA) Assay for Cytochrome P450 (CYP2B6) using HepaRG (AID 2283481). Summed up: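 Human HepaRG, 48 h dosing, 0.5% DMSO vehicle, top dose 100 uM. CYP2B6 transcript by qRT-PCR, housekeeping-normalized, bidirectional curve fit.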

Read-out in assay [13]: Cytochrome P450 2C19 (Homo sapiens) (UniProt P33261)
The assay is described as follows: LTEA_HepaRG_CYP2C19: Life Technologies and Expression Analysis (LTEA) Assay for CYP2C19 using HepaRG (AID 2283482). Summed up:
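Endpoint: CYP2C19 mRNA change, bidirectional fit vs 0.5% DMSO. Cells: HepaRG, 48 h exposure, eight-point series topping at 100 uM. Quantitation: qRT-PCR normalized to ACTB, GAPDH, POLR2A.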

Read-out in assay [14]: CYP2C9 (gene 1559)
Nature of the assay: LTEA_HepaRG_CYP2C9: Life Technologies and Expression Analysis (LTEA) Assay for CYP2C9 using HepaRG (AID 2283484). Summed up: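 Eight-point concentration-response (highest 100 uM, half-log dilutions) in HepaRG cells for 48 h; CYP2C9 expression by qRT-PCR normalized to ACTB, GAPDH, POLR2A. Bidirectional fit, DMSO baseline.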

Read-out in assay [15]: CYP2E1 (gene 1571)
Nature of the assay: LTEA_HepaRG_CYP2E1: Life Technologies and Expression Analysis (LTEA) Assay for CYP2E1 using HepaRG (AID 2283485). Summed up: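 CYP2E1 transcript measured by Fluidigm qRT-PCR against three housekeeping genes in human HepaRG cells treated 48 h (top 100 uM, half-log steps, 0.5% DMSO vehicle). Gain or loss fitted relative to DMSO baseline.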

Read-out in assay [16]: Cytochrome P450 3A4 (Homo sapiens) (UniProt P08684)
The assay is described as follows: LTEA_HepaRG_CYP3A4: Life Technologies and Expression Analysis (LTEA) Assay for CYP3A4 using HepaRG (AID 2283487). Summed up: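 HepaRG, 48 h exposure, 8-pt CRC from 100 uM (half-log), 0.5% DMSO, duplicates; serum-free induction medium. Readout: CYP3A4 mRNA, qRT-PCR, ACTB/GAPDH/POLR2A normalization. Bidirectional fit vs DMSO.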

Read-out in assay [17]: DNA damage-inducible transcript 3 (DDIT3), DDIT3 (gene 1649)
Nature of the assay: LTEA_HepaRG_DDIT3: Life Technologies and Expression Analysis (LTEA) Assay for DNA damage-inducible transcript 3 (DDIT3) using HepaRG (AID 2283488). In short, it runs like this: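 DDIT3 transcript was quantified by qRT-PCR with ACTB/GAPDH/POLR2A normalization after 48 h chemical treatment of differentiated HepaRG cells in 0.5% DMSO. Dosing was eight-point, half-log, top 100 uM, duplicate wells. Curves fitted bidirectionally versus DMSO.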

Read-out in assay [18]: Pro-epidermal growth factor (Homo sapiens) (UniProt P01133)
The assay is described as follows: LTEA_HepaRG_EGF: Life Technologies and Expression Analysis (LTEA) Assay for Epidermal growth factor (EGF) using HepaRG (AID 2283489). In short, it runs like this:
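Concentration-response mRNA assay: HepaRG cells dosed 48 h (max 100 uM, 0.5% DMSO), EGF measured by qRT-PCR and normalized to ACTB/GAPDH/POLR2A.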

Read-out in assay [19]: CYP2C8 (gene 1558)
Nature of the assay: LTEA_HepaRG_CYP2C8: Life Technologies and Expression Analysis (LTEA) Assay for CYP2C8 using HepaRG (AID 2283483). Summed up:
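This is a transcriptional endpoint in HepaRG cultures: 48 h exposure, highest concentration 100 uM. CYP2C8 mRNA is quantified by TaqMan qRT-PCR.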

Read-out in assay [20]: CYP4A11 (gene 1579)
The assay is described as follows: LTEA_HepaRG_CYP4A11: Life Technologies and Expression Analysis (LTEA) Assay for CYP4A11 using HepaRG (AID 2283486). In short, it runs like this:
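Human hepatic HepaRG cultures receive duplicate 48 h exposures across a concentration-response series topping at 100 uM. Expression changes in CYP4A11 are measured by qRT-PCR relative to DMSO controls.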

Active and inactive are the calls of the source. How the source made its calls: active means hit-call score of the fitted dose curve at least 0.9, where 1 is the maximum; inactive means score below 0.9.

Cytochrome P450 2C19 (Homo sapiens), sequence (P33261 whole entry, looked up): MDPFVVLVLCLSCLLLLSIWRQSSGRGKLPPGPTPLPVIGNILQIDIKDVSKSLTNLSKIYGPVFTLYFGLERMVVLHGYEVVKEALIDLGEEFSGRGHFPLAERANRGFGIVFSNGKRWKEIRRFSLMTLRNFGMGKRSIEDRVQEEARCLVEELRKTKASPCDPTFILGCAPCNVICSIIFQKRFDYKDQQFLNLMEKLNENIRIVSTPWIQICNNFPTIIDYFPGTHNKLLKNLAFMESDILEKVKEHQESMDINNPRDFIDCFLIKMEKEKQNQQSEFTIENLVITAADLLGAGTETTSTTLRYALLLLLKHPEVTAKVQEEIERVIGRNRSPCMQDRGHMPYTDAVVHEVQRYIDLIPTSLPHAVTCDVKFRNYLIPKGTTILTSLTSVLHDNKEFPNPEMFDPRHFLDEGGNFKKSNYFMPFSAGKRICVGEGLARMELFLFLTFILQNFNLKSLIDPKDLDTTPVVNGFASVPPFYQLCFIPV
Cytochrome P450 3A4 (Homo sapiens), sequence (P08684 whole entry, looked up): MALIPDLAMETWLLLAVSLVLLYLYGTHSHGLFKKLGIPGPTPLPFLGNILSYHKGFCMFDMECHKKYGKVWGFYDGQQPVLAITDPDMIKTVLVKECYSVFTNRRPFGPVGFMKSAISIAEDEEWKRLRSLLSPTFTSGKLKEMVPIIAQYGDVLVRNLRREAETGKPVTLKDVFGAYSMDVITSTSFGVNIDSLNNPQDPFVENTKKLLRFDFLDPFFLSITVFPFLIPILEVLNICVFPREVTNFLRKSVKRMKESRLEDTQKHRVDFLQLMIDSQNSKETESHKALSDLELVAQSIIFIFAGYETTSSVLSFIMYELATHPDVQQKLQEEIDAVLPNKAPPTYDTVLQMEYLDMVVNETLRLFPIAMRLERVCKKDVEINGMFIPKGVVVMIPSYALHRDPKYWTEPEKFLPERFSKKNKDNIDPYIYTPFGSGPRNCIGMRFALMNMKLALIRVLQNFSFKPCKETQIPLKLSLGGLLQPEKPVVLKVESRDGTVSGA
Apoptosis regulator Bcl-2 (Homo sapiens), sequence (P10415 whole entry, looked up): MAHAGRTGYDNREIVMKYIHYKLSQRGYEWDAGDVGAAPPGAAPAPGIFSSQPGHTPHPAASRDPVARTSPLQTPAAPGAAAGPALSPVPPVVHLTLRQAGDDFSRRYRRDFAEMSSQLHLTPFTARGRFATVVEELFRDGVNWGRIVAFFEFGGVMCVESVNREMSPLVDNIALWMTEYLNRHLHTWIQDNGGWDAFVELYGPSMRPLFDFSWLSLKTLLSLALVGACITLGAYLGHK
Caspase-3 (Homo sapiens), sequence (P42574 whole entry, looked up): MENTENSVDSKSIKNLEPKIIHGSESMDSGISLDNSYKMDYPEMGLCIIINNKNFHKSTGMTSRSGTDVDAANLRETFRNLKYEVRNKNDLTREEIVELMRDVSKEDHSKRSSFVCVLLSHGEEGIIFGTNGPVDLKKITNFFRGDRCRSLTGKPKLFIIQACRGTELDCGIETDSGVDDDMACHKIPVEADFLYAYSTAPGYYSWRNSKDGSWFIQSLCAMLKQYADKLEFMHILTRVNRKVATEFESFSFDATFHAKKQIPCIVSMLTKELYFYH

One may read the AC50 as the midpoint of the concentration-response curve, whichever way the signal moves. With `OC(c1ccc(Cl)cc1)(c1ccc(Cl)cc1)C(Cl)(Cl)Cl`, the AC50 in assay [1] was 78.2 µM (active); in [2], 74 µM (active); in assay [5], 4.05 µM (active); in [6], 86.4 µM (active); in assay [7], 85 µM (active); in [8], 50 µM (active). In addition, the AC50 in assay [11] is 50 µM (active); in [12] it was 11.8 µM (active); in assay [13] it was 85.2 µM (active); in assay [14], 81.6 µM (active); in [15], 50 µM (active); in [16], 87.6 µM (active). Besides, the AC50 in assay [17] was 77.2 µM (active). The result in assay [3], in assay [4], in [9], in assay [10] and in assay [18] was inactive.
For `CC(C)NC(=O)N1CC(=O)N(c2cc(Cl)cc(Cl)c2)C1=O`, the call in assay [1], in [2], in assay [4], in assay [6], in assay [7] and in assay [8] was inactive. The compound was classed as inactive in [9], in [11], in assay [13], in [19], in assay [14] and in assay [17]. Besides, the AC50 in assay [3] is 13.2 µM (active); in assay [5] it was 22.7 µM (active); in assay [10] it was 8.18 µM (active); in [12], 3.63 µM (active); in [15], 13.2 µM (active); in [16], 2.97 µM (active). In addition, the AC50 in assay [18] was 12.8 µM (active).
Consider `CCOc1nc(C(Cl)(Cl)Cl)ns1`, for which the concentration at half-maximal activity (AC50) is 1.39 µM (active) in [1]; 1.06 µM (active) in [2]; 1.77 µM (active) in assay [3]; 0.862 µM (active) in assay [4]; 1.44 µM (active) in assay [5]; 1.51 µM (active) in assay [6]. Besides, the AC50 was 1.33 µM (active) in assay [7]; 1.05 µM (active) in [8]; 1.93 µM (active) in assay [9]; 0.939 µM (active) in assay [10]; 1.08 µM (active) in assay [11]; 1.28 µM (active) in assay [12]. For the same compound, the AC50 is 14.9 µM (active) in [13], 1.12 µM (active) in assay [20] and 1.61 µM (active) in assay [17]. Also, the call in assay [14], in [15] and in assay [16] was inactive.

The values are drawn from PubChem BioAssay (EPA / NIEHS).
